# Most compounds without a hit are left out; they make up all but 19% or so of the library.
# TDP1 cell CPT: DT40-hTDP1 cell growth loss with CPT; AID 686979; chicken DT40 Tdp1-/-;hTDP1 cells + 20 nM CPT, ATP luminescence, 48 h; Potency, µM (top dose mostly 46.2 µM), inactives show top-dose activity change, negative = growth inhibition, actives largely listed as inhibitors; 420,000 tested, 12% active; further: potency means the concentration at half of the fitted maximal effect; on the % scale 0 is the no-effect control and ±100 the full control effect; nearly all actives have a fitted effect of over 55% in size
#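 Chicken DT40 Tdp1-/- cells stably complemented with human TDP1 were seeded at 400 cells/well in medium containing 20 nM camptothecin, exposed to pin-transferred compounds, and grown at 37 °C for at least 48 hr. Viability was read as ATP luminescence.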
# HepG2 viability: counter-screen for TGF-b inhibitors: cytotoxicity in HepG2 cells. AID 588856. Potency, µM (series often up to 46.1 µM), for the others: at the top dose activity change, negative = cytotoxicity, actives largely listed as cytotoxic. HepG2 CAGA-GFP viability, ATP luminescence, 18 h. 410,000 tested, 0.76% active; further: potency means the concentration at half of the fitted maximal effect
#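 HepG2 CAGA-GFP cells (1000/well, DMEM with 1% FBS) received compound, then TGF-beta at 500 pg/mL final, and were incubated 18 hours at 37 degrees C. Viability was read by CellTiter-Glo luminescence. Media-only wells were set as complete cell-killing and DMSO as no toxicity.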
# TDP1 cell noCPT: qHTS for Inhibitors of human tyrosyl-DNA phosphodiesterase 1 (TDP1): qHTS in cells in absence of CPT; 420,000 tested, 15% active; AID 686978, 2013; Potency, µM (top dose mostly 46.2 µM), for the others: at the highest dose activity change, negative = growth inhibition, actives largely listed as inhibitors; DT40 Tdp1-/- hTDP1 cells, no CPT, ATP luminescence, 48 h; further: potency means the concentration at half of the fitted maximal effect; on the % scale 0 is the no-effect control and ±100 the full control effect; nearly all actives have a fitted effect of over 55% in size
#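 Growth of hTDP1-complemented DT40 Tdp1-knockout cells is measured by ATP luminescence after at least 48 hr compound exposure at 37 °C, with DMSO substituting for the 20 nM CPT used in the parallel screen.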
# IL1B secr inh: inhibitors of inflammasome signaling (IL-1 beta secretion). AID 743279. activity change, % at 57.5 µM. 360,000 tested, 4.7% active. THP-1 LPS/ATP IL-1B secretion, AlphaLISA, 16 h; hits give low values; in the data active means activity change below about -50%; inconclusive means mostly about -30% to -49%; further: on the % scale 0 is the no-effect control and ±100 the full control effect
#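 THP-1 cells pretreated 1 hr with compounds (up to 57.5 uM final), then stimulated with LPS (250 ng/mL final) plus ATP (1.25 mM final); secreted IL-1B measured by AlphaLISA after 16 hr, decreased signal indicating inhibition.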
# TGFb inhibitor: TGF-b pathway inhibition; 410,000 tested, 1.2% active; AID 588855; HepG2 CAGA-GFP TGF-b/SMAD3 reporter, GFP fluorescence, 18 h; TGF-beta stimulated, 500 pg/mL final; Potency, µM (series often up to 46.1 µM), inactives show at the highest dose activity, negative = inhibition, actives largely listed as inhibitors; further: potency means the concentration at half of the fitted maximal effect; on the % scale 0 is the no-effect control and ±100 the full control effect; nearly all actives have a fitted effect of over 65% in size
#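 Cell-based qHTS in HEPG2 carrying a CAGA-GFP Smad reporter; compounds added before 500 pg/mL final TGF-beta, 18 h incubation at 37 degrees C, GFP fluorescence quantified per cell by imaging cytometry.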
# TDP1 inh: TDP1 (human) enzyme inhibition; 350,000 tested, 0.28% active; Potency, µM (doses to about 130 µM), for inactives: at the top dose activity change, negative = inhibition, usual class: inhibitors; Q9NUW8; recombinant TDP1, AlphaScreen DNA substrate cleavage; further: potency means the concentration at half of the fitted maximal effect; on the % scale 0 is the no-effect control and ±100 the full control effect; nearly all actives have a fitted effect of over 40% in size
#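 Recombinant E. coli-expressed Tdp1 (1 nM) preincubated with compound 15 min at RT, then 5'-biotin/3'-phosphotyrosine-FITC DNA substrate (15 nM) added for 5 min. AlphaScreen beads (10 ug/ml) added, 10 min RT; tyrosine-FITC cleavage read as signal loss.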
# Numbers without * were called inactive; ? = inconclusive; / = no result given; [ ] = another dose, or the depositor's remark. Unless noted, the call rests on the fitted dose curve; in most records, active means well fitted curve in the direction sought with a large enough effect; inconclusive means small, poorly fitted or top-dose-only effect, or another doubt; inactive means no such curve, though single readings can be large; an effect the other way counts as inactive or inconclusive.
SMILES,TDP1 cell CPT,HepG2 viability,TDP1 cell noCPT,IL1B secr inh,TGFb inhibitor,TDP1 inh
C=CCNc1nc(N)c([N+](=O)[O-])c(Nc2ccccc2OC)n1,?,-2%,-1%,0,0%,/
COc1cc(Cl)c(C)cc1NC(=S)NN,?,8%,18µM*,32,-18%,3%
CCCOc1ccc(/C=C/C(=O)Nc2ccc([N+](=O)[O-])cc2)cc1,18µM*,-10%,21µM*,-87*,0%,7%
COc1ccccc1OCC(=O)Nc1cc(S(=O)(=O)N2CCCCC2)ccc1N1CCCCC1,23µM*,13%,23µM*,-1,-9%,4%
O=c1cc(-c2cccc(F)c2)[nH]c2cc(Cl)ccc12,/,/,/,/,/,0%[234 µM]
CCN(CC)C(=S)NC(=O)Cc1ccccc1,4%,-1%,-6%,11,-2%,2%
CCCCNC(=S)Nc1cccc(S(=O)(=O)NC2=NCCC2)c1,-11%,3.5µM*,-7%,11,-8%,/
O=C(Cn1nnc(-c2ccc(F)cc2)n1)Nc1cccc(S(=O)(=O)N2CCCC2)c1,21µM*,-1%,?,13,?,-1%
O=C(COc1ccc(Br)cc1CNCCCN1CCOCC1)Nc1ccccc1,16µM*,-38%,21µM*,-70*,-6%,8%
Cc1ccc(NC(=O)c2ccc3ccccc3n2)cc1S(=O)(=O)N1CCOCC1,?,22%,15µM*,41,?,0%
COc1ccc2[nH]c(=O)c(CN(CC3CCCO3)C(=S)Nc3ccccc3)cc2c1 (configuration not stated),?,-20%,?,-16,?,-3%
Cc1nn(-c2ccccn2)c2nc(-c3cccs3)cc(C(=O)NCc3ccco3)c12,23µM*,-21%,23µM*,0,?,9%
COc1ccc(CN(C)C(=O)c2ccc3c(=O)n4c(nc3c2)CCC4)c(OC)c1,?,8%,?,-21,?,/
COC(=O)c1ccc(NC(=O)N2CCc3c([nH]c4ccccc34)C2c2ccc(C)cc2)cc1 (configuration not stated),?,-42%,5.8µM*,/,/,5%
COc1ccc(Nc2cc(C(=O)NCCCN3CCOCC3)c3ccccc3n2)cc1,?,-1%,-17%,-20,12%,4%
COc1cc(Cl)c(C)cc1NC(=O)CSc1nc2c(c(=O)[nH]1)CCC2,-28%,1%,?,/,-8%,14%
CCOC(=O)C1CCN(C(=O)COC(=O)CNC(=O)c2ccc(C(C)(C)C)cc2)CC1,-12%,-3%,-13%,8,-30%,0%
CN(c1ccc(OCC(=O)NC2CCC(O)CC2)cc1)S(=O)(=O)c1ccc(Cl)cc1 (configuration not stated),?,-17%,13µM*,11,-5%,0%
Cc1cccc(N2C(=O)CN(Cc3ccccc3)C2=S)c1,4%,0%,-26%,-2,0%,/
CC(C)c1ccc(CNc2nc(-c3ccco3)nn2S(=O)(=O)c2ccc3ccccc3c2)cc1,?,-5%,?,/,-22%,-2%
Cc1nc2c(C(=O)N3CCCCC3)cnn2c(C)c1Cc1ccccc1F,?,-11%,16µM*,-1,-3%,1%
Cc1cccc(NC(=O)CSc2nc3ccc(NC(=O)COc4ccccc4C)cc3s2)c1,15µM*,-34%,16µM*,/,?,5%
CCOc1cccc(CN2CCC(n3cc(C(=O)N4CCCCC4)nn3)CC2)c1O,12%[9.04 µM],/,-10%,/,/,/
Cn1c(=O)c2c(-c3ccccc3)n(CCCO)cc2n(C)c1=O,-11%,-16%,-22%,/,2%,6%
Cc1ccc(CCNc2ncnc(Cl)c2N)cc1,0.46µM*,-19%,0.52µM*,-22,-19%,/
CN(CC(=O)Nc1ccc(Cl)c(C(F)(F)F)c1)C(=O)CCCc1nc2ccccc2c(=O)[nH]1,12µM*,0%,12µM*,5,-4%,1%

# Screening results (PubChem)
